Screening data as filed in PubChem BioAssay.
GC-A act – GC-A (human) enzyme activation; HEK293 GC-A cells, cGMP TR-FRET, EC30 ANP; 0% at EC30 ANP, 100% saturating ANP; activation, % at 10 µM; 0.14% of 370,000 active; in the data active = activation above about 40%
GC-B act – GC-B (human) receptor activation. HEK293-GC-B cells, CNP EC30, cGMP TR-FRET; 0% at EC30 CNP, 100% saturating CNP. P20594. activation, % at 10 µM. 0.11% of 370,000 active;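 active = activation at 10 µM reaching about 35% in either raw or pattern-adjusted values, limit read from the data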
Target sequence (P20594 whole entry, looked up): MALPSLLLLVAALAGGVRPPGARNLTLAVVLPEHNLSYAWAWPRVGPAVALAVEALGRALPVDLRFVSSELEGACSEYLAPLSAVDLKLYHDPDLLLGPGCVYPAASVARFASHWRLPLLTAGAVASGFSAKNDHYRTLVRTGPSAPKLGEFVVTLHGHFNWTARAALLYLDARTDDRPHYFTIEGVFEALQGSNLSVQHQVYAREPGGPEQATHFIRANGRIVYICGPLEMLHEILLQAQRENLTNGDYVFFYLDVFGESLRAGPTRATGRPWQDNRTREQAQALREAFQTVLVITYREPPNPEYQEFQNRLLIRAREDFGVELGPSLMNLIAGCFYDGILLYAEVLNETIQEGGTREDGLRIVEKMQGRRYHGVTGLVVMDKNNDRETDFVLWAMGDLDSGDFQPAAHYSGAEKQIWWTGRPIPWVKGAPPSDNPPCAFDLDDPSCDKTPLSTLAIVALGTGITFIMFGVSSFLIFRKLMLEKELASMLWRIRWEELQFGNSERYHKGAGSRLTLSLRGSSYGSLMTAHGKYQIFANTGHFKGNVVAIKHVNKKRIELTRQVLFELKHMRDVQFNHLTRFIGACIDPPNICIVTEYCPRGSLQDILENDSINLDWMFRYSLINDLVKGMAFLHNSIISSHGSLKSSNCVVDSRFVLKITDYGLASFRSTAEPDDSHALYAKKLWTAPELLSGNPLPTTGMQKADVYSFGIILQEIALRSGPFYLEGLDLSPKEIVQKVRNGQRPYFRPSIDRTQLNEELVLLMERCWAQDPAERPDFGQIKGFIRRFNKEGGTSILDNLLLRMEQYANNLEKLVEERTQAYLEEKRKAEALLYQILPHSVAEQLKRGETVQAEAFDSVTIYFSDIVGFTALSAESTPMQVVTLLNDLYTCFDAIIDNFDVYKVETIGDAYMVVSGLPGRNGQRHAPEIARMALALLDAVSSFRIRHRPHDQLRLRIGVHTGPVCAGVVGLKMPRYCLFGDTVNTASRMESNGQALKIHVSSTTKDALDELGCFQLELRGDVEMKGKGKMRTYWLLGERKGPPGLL
ADAM17 inh – inhibitors of human ADAM17. 0.83% of 370,000 active. P78536. recombinant ADAM17, EDANS/DABCYL FRET peptide cleavage. inhibition, % at 6.95 µM;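 active = inhibition above the mean of compounds lying between control limits plus 3 SD, set per campaign, cut at about 8.5% in these data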
FAS TE block – FAS thioesterase (human) inhibition; recombinant FAS-TE, OMFH fluorogenic substrate, fluorescence endpoint; inhibition, % at 15 µM; 0.67% of 360,000 active; P49327;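 active = compounds whose normalised, plate-corrected inhibition of enzyme fluorescence in the single-dose primary screen is 50% or more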
ADAM10 inh – inhibitors of human ADAM10. 0.62% of 370,000 active. inhibition, % at 7 µM. recombinant ADAM10, EDANS/DABCYL FRET peptide cleavage, 3 h;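 active = inhibition above a per-campaign cutoff equal to the mean of compounds falling between control-based bounds plus 3 SD, cut at about 20% in these data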
ADAM10 confirm – human ADAM10 inhibition, confirmation. 1% of 2,100 active. shares compounds with ADAM10 inh. ADAM10 QFRET peptide cleavage, EDANS fluorescence. AID 743208. inhibition, % at 6.95 µM;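 active = inhibition above about 20% chosen separately for each screening run, limit read from the data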
ADAM17 counter – inhibits human ADAM17 in ADAM10 exosite counter-screen | shares compounds with ADAM10 inh | ADAM17 QFRET peptide cleavage, EDANS fluorescence | inhibition, % at 6.95 µM | 0.5% of 2,100 active | AID 743214;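 active = mean triplicate inhibition above the solvent-only control wells' mean plus 3 SD, cut at about 12% in these data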
Large screens that a line does not name were inactive (follow-up assays come after a bar, where shown). The list is not random: actives were taken first. Their share in the collection is about 2%.

O=C(O)c1ccc(C#Cc2cccc(F)c2)cn1	ADAM10 inh 26.0 (no result: FAS TE block) | ADAM10 confirm inactive | ADAM17 counter inactive
CC(=O)c1cccc(NC(=O)/C(=C\c2cccnc2)NC(=O)c2ccccc2)c1	none
O=C(CSc1ccc(-c2ccncc2)nn1)c1ccc(Cl)cc1	none
CCNC(=O)OCCN1C(=O)CCC12CCC(c1ccc(Cl)cc1)CC2 (centres undefined)	none (no result: FAS TE block)
Brc1cccc(Cn2ccc3ccc(-c4ccc5ccn(Cc6cccc(Br)c6)c5c4)cc32)c1	none (no result: FAS TE block)
CC1(C)SC(=S)N(/N=C/c2ccccc2)C1N(O)C(=O)Nc1ccc([N+](=O)[O-])cc1 (centres undefined)	ADAM10 inh 22 | ADAM10 confirm inactive | ADAM17 counter inactive
CC(=O)c1sc(NC(=O)c2cccc(N3C(=O)CCC3=O)c2)nc1-c1ccccc1	none
Cc1cc(F)ccc1S(=O)(=O)N1CCCOC1CNC(=O)C(=O)NCCc1c[nH]c2ccccc12 (centres undefined)	none
COc1cccc(OCc2cc(C(=O)N(C)CCOc3ccc(C)cc3)no2)c1	ADAM10 inh 20.4 | ADAM10 confirm inactive | ADAM17 counter inactive
COc1ccc(/C=N/NC(=O)Cc2csc(Nc3cccc(C(F)(F)F)c3)n2)c(OC)c1	ADAM10 inh 24.9 | ADAM10 confirm inactive | ADAM17 counter inactive
Cc1cc(NC(=O)c2ccc(NS(=O)(=O)c3ccc(C)c(C)c3)cc2)no1	none (no result: FAS TE block)
Cc1cccc(N=Nc2c(C)nn(-c3ccccc3)c2N)c1C	ADAM10 inh 23 | ADAM10 confirm inactive | ADAM17 counter inactive
O=S(=O)(Nc1ccc(N=Nc2ccccc2)cc1)c1ccccc1	ADAM10 inh 20 | ADAM10 confirm inactive | ADAM17 counter inactive
CCN1C(=O)[C@H]2[C@@H](c3ccc(C)cc3)N3C(=O)N(c4ccc(OC)cc4)C(=O)[C@@]3(Cc3ccc(Cl)cc3)[C@H]2C1=O	none
COc1ccc(-n2c(Cc3cccn3C)nnc2SCC(=O)Nc2ccc(Cl)cc2)cc1	ADAM10 inh 86.3 | ADAM10 confirm inactive | ADAM17 counter inactive
COc1ccc(CCn2c(-c3ccc(C(C)(C)C)cc3)n[nH]c2=S)cc1OC	ADAM10 inh 24 | ADAM10 confirm inactive | ADAM17 counter inactive
CCOc1ccc(/C=N/NC(=O)Cc2csc(Nc3cccc(C(F)(F)F)c3)n2)c(OCC)c1	ADAM10 inh 20.4 | ADAM10 confirm inactive | ADAM17 counter inactive
CCn1cc(C(=O)N2CCCC2)c(=O)c2cc(S(=O)(=O)N3CC(C)CC(C)C3)ccc21 (centres undefined)	none
C=CCn1c(COc2ccc(Cl)cc2)nnc1SCC(=O)c1ccccc1	none (no result: FAS TE block)
COc1ccc(NC(=O)CN2C(=O)C(c3ccccc3)=NC23CCCCCC3)cc1	ADAM10 inh 27 | ADAM10 confirm inactive | ADAM17 counter inactive
NNC(=O)c1ccc(Cn2cc(Cl)cn2)cc1	none
CCN(c1ccccc1)S(=O)(=O)c1ccc(Cl)c(NC(=O)COC(=O)c2ccc(O)cc2)c1	ADAM10 inh 20 | ADAM10 confirm inactive | ADAM17 counter inactive
COC(=O)C1=C(C)NC(C)=C(C(=O)OCC2CCCO2)C1c1ccc(Cl)c([N+](=O)[O-])c1 (centres undefined)	ADAM10 inh 25.8 | ADAM10 confirm inactive | ADAM17 counter inactive
Cc1ccc(S(=O)(=O)n2nc(OC(=O)c3ccco3)cc2N)cc1	none
COCCN1C(=O)N(c2cccc(C)c2)C(=O)C1CC(=O)Nc1ccc(OC)cc1 (centres undefined)	ADAM10 inh 20.1 | ADAM10 confirm inactive | ADAM17 counter inactive
COC(=O)[C@]12C[C@H](CC(=O)N3CCN(C(=O)C4CC4)CC3)C(=O)N(Cc3ccccc3)C1=C[C@H](C(C)C)O[C@@H]2C1CC1	none (no result: FAS TE block)
O=C(COCc1ccccc1)NC1CCCCN(Cc2cccc(Cl)c2)C1=O (centres undefined)	none (no result: FAS TE block)
CCOc1ccc(-n2c(SCC(=O)Nc3cccc4ccccc34)nnc2-c2ccccc2)cc1	none (no result: FAS TE block)
S=c1[nH]nc(-c2cc(-c3ccccc3)n[nH]2)n1N=Cc1cccc(OCc2ccccc2)c1	none (no result: FAS TE block)
CCOC(=O)[C@@]12CN(C(=O)OC(C)(C)C)CC=C1N(Cc1ccc(OC)cc1)C(=O)[C@H]2CC(=O)NCc1ccccc1	none (no result: FAS TE block)
Cc1cccc(OCc2n[nH]c(=S)n2C2CCCCC2)c1	ADAM10 inh 21 | ADAM10 confirm inactive | ADAM17 counter inactive
Nc1cc(OC(=O)c2ccco2)nn1S(=O)(=O)c1ccc(F)cc1	ADAM10 inh 60.1 | ADAM10 confirm inactive | ADAM17 counter inactive
CCN(Cc1ccccc1)C(=O)COC(=O)c1cnc(C)cn1	none
Cc1ccc(N2CC(C(=O)Nc3nnc(SCC(N)=O)s3)CC2=O)cc1 (centres undefined)	ADAM10 inh 80.6 | ADAM10 confirm inactive | ADAM17 counter inactive
CC(C)(C)c1ccc(C2(C)NC(=O)N(CC(=O)NCc3cccs3)C2=O)cc1 (centres undefined)	none
Cc1sc2nc(CSc3ccccc3)nc(N3CCC(C(N)=O)CC3)c2c1C	ADAM10 inh 20 | ADAM10 confirm inactive | ADAM17 counter inactive
CCOC(=O)c1ccc(NC(=O)c2ccc(NS(C)(=O)=O)cc2)cc1	ADAM10 inh 21.2 | ADAM10 confirm inactive | ADAM17 counter inactive
COCC(=O)/C=C1\Sc2ccccc2N1C	none
C=CCN1CCc2cc(O)c(O)cc2C(c2ccccc2)C1 (centres undefined)	ADAM10 inh 20.9 | ADAM10 confirm inactive | ADAM17 counter inactive
C=CCOC(=O)C(CO)NC(=O)CCCC(=O)O (centres undefined)	none (no result: FAS TE block)
COc1ccc(NC(=O)CC2C(=O)N(CCc3ccccc3)C(=S)N2Cc2cccnc2)cc1 (centres undefined)	ADAM10 inh 22 | ADAM10 confirm inactive | ADAM17 counter inactive
O=C(CSc1nnc(-c2cccs2)o1)c1ccc2c(c1)OCO2	none (no result: FAS TE block)
O=C(CSc1nc(=O)n(CCCN2CCOCC2)c2c1CCC2)Nc1ccccc1F	ADAM10 inh 79.9 | ADAM10 confirm inactive | ADAM17 counter inactive
O=C(Cn1ncc2c1-c1ccccc1OC2)Nc1ccc(S(=O)(=O)N2CCCCC2)cc1	ADAM17 inh 10, ADAM10 inh 22 | ADAM10 confirm inactive | ADAM17 counter inactive
CC(C)(C)NC(=O)NC(=O)COc1ccc(Br)cc1Br	ADAM10 inh 20 | ADAM10 confirm inactive | ADAM17 counter inactive
CCC[C@H]1[C@@H](OC(=O)NCCc2ccccc2)CC[C@@]23CCCN2C(=O)CCC[C@@H]13	none (no result: FAS TE block)
Cc1cccnc1NC(=O)COc1ccc2oc3c(c2c1)CCCC3	ADAM10 inh 81.6 | ADAM10 confirm inactive | ADAM17 counter inactive
CCC(=O)c1ccc(OCC(O)CNCc2ccc(F)cc2)cc1 (centres undefined)	none
O=C1OC(c2ccccc2)(c2ccccc2)c2ccccc21	none
Cc1[nH]ccc(=O)c1OCc1c(Cl)cccc1Cl	none
